# PrPC TRFRET = reduces human prion protein on the cell surface | P04156 | cell surface PrPC, TR-FRET read-out | inhibition, % at 13.8 µM | hit rate 0.43% among 370,000; in the data active = inhibition above about 24%; note: 0% = median of the test wells and 100% = reference compound wells
# BJeLR viability = kills HRASV12-expressing BJeLR cells; BJeLR (HRASV12) viability, CellTiter-Glo ATP luminescence, 48 h; inhibition, % (concentration not given with the values); hit rate 0.17% among 300,000; AID 1554; in the data active = inhibition above about 50%
# PfHsp40 rescue = compounds rescuing yeast from Plasmodium falciparum HSP40 toxicity; S. cerevisiae expressing PfHsp40, growth rescue, ATP luminescence; growth rescue, % at 12.5 µM; hit rate 0.68% among 340,000; AID 504582; in the data active = growth rescue above about 28%, passing the limit was not always enough;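 note: yeast W303a lacking pdr1 and pdr3 grown in galactose medium; growth measured after three days at 30 °C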
# GDH-TPI counter = counter-screen for M. tuberculosis FBA inhibitors: GDH-TPI coupled enzymes | GDH-TPI coupled enzyme counterscreen, NADH absorbance | inhibition, % at 4.8 µM | hit rate 1.2% among 360,000 | AID 588335; in the data active = inhibition above about 30%;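 note: 0% = DMSO wells and 100% = wells lacking the enzyme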
# PrP UTR inh = inhibition of PrP 5' UTR reporter expression. cell-based PrP 5' UTR mRNA reporter, plate reader. inhibition, % (concentration not given with the values). hit rate 0.35% among 340,000; in the data active = inhibition above about 52%; note: 0 = median of the neutral control wells
# Mtb FBA inh = inhibitors of M. tuberculosis fructose-bisphosphate aldolase; hit rate 2.3% among 360,000; AID 588726; inhibition, % at 1 µM; purified M. tuberculosis FBA, fluorescence read-out; in the data active = inhibition above about 27%;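 note: 0% = vehicle and 100% = reference inhibitor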
# Target sequence (P9WQA3 whole entry, looked up): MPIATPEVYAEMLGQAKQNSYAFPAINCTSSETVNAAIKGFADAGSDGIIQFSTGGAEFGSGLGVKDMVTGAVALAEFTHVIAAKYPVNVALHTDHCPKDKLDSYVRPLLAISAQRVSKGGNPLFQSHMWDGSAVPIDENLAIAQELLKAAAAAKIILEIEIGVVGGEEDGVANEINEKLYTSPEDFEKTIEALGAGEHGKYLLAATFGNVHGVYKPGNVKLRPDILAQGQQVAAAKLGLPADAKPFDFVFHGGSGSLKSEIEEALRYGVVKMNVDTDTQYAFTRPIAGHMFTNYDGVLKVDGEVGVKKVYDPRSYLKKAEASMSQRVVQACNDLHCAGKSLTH
# Numbers without * were called inactive; · = no result shown; + = active, no number; ! = not confirmed by another sample. In the library only some 4.5% were active in any assay of this set; here they are far more common.
SMILES,PrPC TRFRET,BJeLR viability,PfHsp40 rescue,GDH-TPI counter,PrP UTR inh,Mtb FBA inh
Cc1cc(Br)cc(Br)c1OCC(=O)NNC(=O)c1ccoc1C,-4,9,0,17,-8,4
Cn1nc([N+](=O)[O-])nc1Sc1nnc(-c2ccccc2)o1,7,56*,0,2,-28,-2
O=C(O)c1cccc2c1C(=O)c1ccc(-c3ccc(OC(F)(F)F)cc3)cc1S2(=O)=O,-22,·,0,32*,-20,2
O=c1cc(O)c2ccc(O)cc2o1,-5,0,0,10,-5,18
CCC1(C)Cc2ccccc2-c2nc(NCCCO)[nH]c(=O)c21 (centres undefined),11,7,-1,9,-32,140*
C=CCN1C(=O)[C@@H](CC(=O)N2CCCCC2)[C@]2(C(=O)OCC)CCCCC/C=C/12,5,·,·,·,·,·
CCOC(=O)c1cc2c(=O)n3ccccc3nc2n(CCCOC)c1=NC(C)=O,-21,·,-1,19,-8,+
COc1ccccc1CNC(=O)c1cnc2sccn2c1=O,-3,5,-1,36*,-73,0
COc1c(OC(C)=O)ccc(/C=C/c2ccc3ccccc3n2)c1[N+](=O)[O-],-23,0,1,43*,-208,-1
Cc1ccccc1N(CC(=O)N1CCN(Cc2ccccc2)CC1)S(C)(=O)=O,-3,·,·,2,·,-4
O=c1ccc2cc3c([nH]c4ccc(Br)cc43)oc-2c1O,-13,12,228*,6,-23,-11
CCCCOc1ccc(Br)cc1/C(C)=N/NC1=NCCN1,17,52*,1,-5,-40,-1
N=C(N)c1ccc(N)cc1,-2,·,67*,4,-11,-2
CCOC(=O)C(C)Sc1nc(-c2ccccc2)nc2ccc(F)cc12 (centres undefined),1,-4,1,-1,-16,6
CCOC(=O)[C@]12CCCC=C1N(CCCOC)C(=O)[C@@H]2CC(=O)N1CCCC1,6,·,·,·,·,·
CC(C)(C)C(=O)C(C(c1ccccc1)N1CCOCC1)N1CCOCC1 (centres undefined),8,·,0,6,3,-1
Cc1c(N=Cc2nc3ccccc3[nH]2)c(=O)n(-c2ccccc2)n1C,5,5,0,42*,-34,-2
O=S1(=O)N=C(N/N=C/c2cccs2)c2ccccc21,-3,3,-1,39*,-5,-3
CCOC(=O)N1CCN(C(=O)c2cccn3c(=O)c4c5c(sc4nc23)CCCC5)CC1,-5,5,0,12,-13,5
CC(=O)Nc1cccc(C(=O)/C=C/c2ccc(/C=C/C(=O)c3cccc(NC(C)=O)c3)cc2)c1,-5,81*,·,·,·,·
O=C(NCc1ccc(Cl)cc1)C1CCN(S(=O)(=O)N2CCOCC2)CC1,4,6,-1,-4,-21,1
CC1=CCC(C(=O)O)C(C(=O)Nc2ccc(-c3nc4ccc(C)cc4s3)cc2)C1 (centres undefined),6,-2,2,37*,-83,190*
COc1cc(/C=N/NC(=O)c2ccc(-n3cccc3)cc2)ccc1O,3,4,0,43*,-23,-2
CN(C)c1ccc(C2Nc3ccccc3C(=O)N2CCN2CCNC2=O)cc1 (centres undefined),7,2,0,7,-19,5
Cc1ccc(C=NNc2ccc([N+](=O)[O-])cn2)cc1,-4,·,36*,14,-140,-7
SMILES,PrPC TRFRET,BJeLR viability,PfHsp40 rescue,GDH-TPI counter,PrP UTR inh,Mtb FBA inh
COc1ccc(/C=C/C(=O)NC(=S)NNC(=O)[C@H]2C[C@@H]2c2ccccc2)cc1OC,2,0,-1,44*,12,1
CC(C)CNC(=O)OCc1cn(Cc2cc(F)ccc2F)nn1,-2,·,·,·,·,·
COC(=O)N/N=C\C=C\c1ccc2c(c1)OCO2,-5,-1,0,44*,-54,3
N#C/C(=C/c1ccc(CNS(=O)(=O)c2ccccc2)o1)C(N)=O,-19,1,-1,37*,14,-1
N#Cc1ccccc1NC(=O)CSc1n[nH]c(=O)n1C1CC1,-8,·,-1,10,0,2
COc1ccc(-c2c(C#Cc3ccsc3)c3cc(-c4ccc5c(c4)OCO5)ccc3n2C)cc1,7,·,-2,11,-18,3
Cc1cccn2c(=O)c3cc(C(=O)NCCN4CCOCC4)n(C)c3nc12,-6,-5,0,9,-2,121*
Cc1sc(=NC(=O)c2ccco2)n(C)c1-c1ccc(Cl)cc1,2,-5,0,52*,-51,5
OCCN(Cc1ccccc1)CC(O)COc1ccc2c(c1)OCO2 (centres undefined),-9,6,0,-2,0,0

# Assay outcomes: PubChem, several laboratories
